Assay results from PubChem BioAssay (NCATS).
Inconclusive results are not listed. The source made the active and inactive calls. Unless noted, the call rests on the fitted dose curve; in most records, active means well fitted curve in the direction sought with a large enough effect; inconclusive means small, poorly fitted or top-dose-only effect, or another doubt; inactive means no such curve, though single readings can be large; an effect the other way counts as inactive or inconclusive.

Key:
[1] = Cell Viability - LYMP1-003 - Assay at 40 hr (AID 964); further: nearly all actives have a fitted effect of over 60% in size
Summary of the method: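 Cells were seeded at 2500 per well and incubated 5 hr at 37 C. Compounds were added across a concentration series and left 40 hr at 37 C. CellTiter-Glo was added for 30 min at room temperature before luminescence reading.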

[2] = Cell Viability - LYMP2-013 (AID 970);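 further: cells exposed to compound for 24 h at 37 °C; nearly all actives have a fitted effect of over 55% in size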
Summary of the method: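 qHTS; 2500 lymphoblastoid cells/well; 5 hr 37 C settle; cpd 24 hr 37 C; CellTiter-Glo, 30 min RT; luminescence. AC50 = Hill fit.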

[3] = Cell Viability - LYMP2-017 (AID 972); further: nearly all actives have a fitted effect of over 55% in size; on activity change, negative = cytotoxicity: on the % scale 0 is the no-effect control and ±100 the full control effect
Summary of the method: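 2500 cells/well, 5 h 37 C; cpd 24 h 37 C in complete medium; CellTiter-Glo, 30 min RT; luminescence (ATP). AC50 via Hill fit, qHTS.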

[4] = Cell Viability - LYMP2-025 (AID 976);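 further: cells exposed to compound for 24 h at 37 °C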;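 on activity change, negative = cytotoxicity: plate controls were DMSO only for no effect and tetraoctylammonium bromide control for full effect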
Summary of the method: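 Seed 2500 LYMP2-025 cells/well; 5 hr at 37 C; add compound; 24 hr at 37 C; add CellTiter-Glo; 30 min RT; read luminescence. AC50 from Hill-modelled concentration-response.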

[5] = Cell Viability - LYMP2-006 (AID 978); further: nearly all actives have a fitted effect of over 60% in size; on activity change, negative = cytotoxicity: on the % scale 0 is the no-effect control and ±100 the full control effect
Summary of the method: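 In this cytotoxicity screen, the human lymphoblastoid line grew in complete medium with test compounds for 24 hr at 37 C. Cellular ATP served as the viability signal.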

[6] = Cell Viability - LYMP2-010 (AID 981); further: nearly all actives have a fitted effect of over 55% in size
Summary of the method: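 Luminescent ATP signal (CellTiter-Glo) served as the viability read-out. Cells of the human lymphoblastoid line were treated with compound over a concentration range for 24 hours at 37 C, and AC50 values came from Hill-equation modeling.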

[7] = Cell Viability - LYMP1-002 - Assay at 40 hr (AID 994); further: nearly all actives have a fitted effect of over 60% in size
Summary of the method: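 Luminescent ATP signal served as the viability readout, with decreases taken as toxicity. Cells were treated with compounds across a concentration range for 40 hours at 37 C, and AC50 values came from standard Hill modeling.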

[8] = molecular target: Voltage-gated inwardly rectifying potassium channel KCNH2 (Homo sapiens) (UniProt Q12809); assay: qHTS Assay for Small Molecule Inhibitors of the Human hERG Channel Activity (AID 588834);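 further: lower thallium flux fluorescence means stronger hERG block; nearly all actives have a fitted effect of over 50% in size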
Summary of the method: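 Blockade is seen as reduced FluxOR thallium-flux fluorescence in U2OS cells expressing hERG from a BacMam construct, in Opti-MEM with 2% FCS. Concentration-response data fitted to the Hill equation for AC50.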

[9] = qHTS assay for small molecule disruptors of the mitochondrial membrane potential - 5 hr assay (AID 651755; calls by dose curve; further: nearly all actives have a fitted effect of over 40% in size)
Summary of the method: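 HepG2, 2,000 cells/well, overnight attach; cpd or DMSO 5 hr, 37C/5% CO2; Mito-MPS 30 min 37C; fluor 490/535 + 540/590 nm.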

[10] = Cell Viability - HUV-EC-C (AID 542); further: nearly all actives have a fitted effect of over 35% in size; on activity change, negative = cytotoxicity: on the % scale 0 is the no-effect control and ±100 the full control effect
Summary of the method: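 qHTS cytotoxicity: HUV-EC-C, 1000 cells/well, 5 hr settle, compound 40 hr 37 °C, CellTiter-Glo, luminescence. AC50 via Hill equation.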

[11] = Cell Viability - Mesenchymal (AID 546); conditions: mesenchymal cells viability, qHTS; activity change, negative = cytotoxicity: at 91.7 µM (top of the series);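 further: cells exposed to compound for 40 hours before reading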;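 on activity change, negative = cytotoxicity: 0% = DMSO only and -100% = 100 µM tamoxifen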
Summary of the method: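 AC50 values reflect the drop in intracellular ATP in a human kidney mesenchymal line derived from normal glomeruli. Treatment lasts 40 hr at 37 °C in complete medium, and the signal comes from CellTiter-Glo luminescence.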

[12] = MultiTox-Fluor Cytotoxicity Assay - LYMP1-001 - Live Cells (AID 947);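 on activity change, negative = cytotoxicity: 0% = DMSO only and full inhibition = tetraoctylammonium bromide control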
[13] = MultiTox-Fluor Cytotoxicity Assay - LYMP1-003 - Dead Cells (AID 961); further: nearly all actives have a fitted effect of over 70% in size
Summary of the method: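 Dead-cell protease release, detected as bis-AAF-R110 fluorescence at 485/520 nm, was measured in LYMP1-003 cells after 16 h compound treatment at 37 C. AC50 values came from Hill-modeled qHTS curves normalized to DMSO (0%) and 15 uM tetraoctylammonium bromide (100%).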

[14] = Cell Viability - LYMP2-004 (AID 966);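 further: cells exposed to compound for 24 h; nearly all actives have a fitted effect of over 65% in size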;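 on activity change, negative = cytotoxicity: plate controls were DMSO only for no effect and tetraoctylammonium bromide control for full effect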
Summary of the method: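 Cells seeded 2500/well, rested 5 hr at 37 C, dosed across a concentration series, incubated 24 hr at 37 C, then CellTiter-Glo added for 30 min at room temperature and luminescence read. Hill fitting gave AC50.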

[15] = Cell Viability - LYMP2-011 (AID 969); further: nearly all actives have a fitted effect of over 60% in size
Summary of the method: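 2500 cells/well, 5 hr 37 C; compound added, 24 hr 37 C; CellTiter-Glo 30 min RT; luminescence. qHTS concentration-response, Hill-equation AC50. Tetraoctylammonium bromide positive control.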

[16] = Cell Viability - LYMP2-019 (AID 973);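 further: cells exposed to compound for 24 h at 37 °C; nearly all actives have a fitted effect of over 55% in size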;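 on activity change, negative = cytotoxicity: 0% = DMSO alone and full effect = 92 µM tetraoctylammonium bromide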
Summary of the method: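 Luminescent ATP read-out (CellTiter-Glo, 30 min room temperature) served as the viability measure after 24 hr treatment of lymphoblastoid cells at 37 C. Concentration-response data were fitted to the Hill equation for AC50.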

[17] = Cell Viability - LYMP2-023 (AID 975); further: nearly all actives have a fitted effect of over 55% in size;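 on activity change, negative = cytotoxicity: cellular ATP measured by luciferase luminescence as viability proxy; plate controls were DMSO only for no effect and 92 µM tetraoctylammonium bromide control for full effect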
Summary of the method: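 2500 cells/well, 5 hr 37 C; cpd 24 hr 37 C; CellTiter-Glo, 30 min RT; luminescence. qHTS conc-response, Hill fit -> AC50. Pos ctrl tetraoctylammonium bromide.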

[18] = Cell Viability - LYMP2-002 (AID 977);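 further: compound exposure lasted 24 h at 37 °C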
Summary of the method: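 Cytotoxicity is scored as concentration-dependent loss of cellular ATP in a human lymphoblastoid line after 24 hr compound treatment at 37 C. AC50 is obtained by modelling concentration-response data with the Hill equation.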

[19] = Cell Viability - LYMP2-014 (AID 983);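 further: cells exposed to compound for 24 h at 37 °C; nearly all actives have a fitted effect of over 50% in size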;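 on activity change, negative = cytotoxicity: plate controls were DMSO only for no effect and 92 µM tetraoctylammonium bromide for full effect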
Summary of the method: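 Luminescent ATP signal (CellTiter-Glo, 30 min at room temperature) serves as the viability read-out after 24 hr compound exposure at 37 C. Cells were seeded at 2500 per well and settled 5 hr beforehand.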

[20] = Cell Viability - LYMP2-026 (AID 989);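 further: cells exposed to compound for 24 h at 37 °C; nearly all actives have a fitted effect of over 50% in size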
Summary of the method: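 Luminescent ATP signal (CellTiter-Glo, 30 min room temperature) measures viable lymphoblastoid cells after 24 hr compound treatment at 37 C. Decreased ATP reflects acute toxicity; AC50 values come from Hill-equation modeling.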
Potency means the concentration at half of the fitted maximal effect.

Voltage-gated inwardly rectifying potassium channel KCNH2 (Homo sapiens), sequence (Q12809 whole entry, looked up): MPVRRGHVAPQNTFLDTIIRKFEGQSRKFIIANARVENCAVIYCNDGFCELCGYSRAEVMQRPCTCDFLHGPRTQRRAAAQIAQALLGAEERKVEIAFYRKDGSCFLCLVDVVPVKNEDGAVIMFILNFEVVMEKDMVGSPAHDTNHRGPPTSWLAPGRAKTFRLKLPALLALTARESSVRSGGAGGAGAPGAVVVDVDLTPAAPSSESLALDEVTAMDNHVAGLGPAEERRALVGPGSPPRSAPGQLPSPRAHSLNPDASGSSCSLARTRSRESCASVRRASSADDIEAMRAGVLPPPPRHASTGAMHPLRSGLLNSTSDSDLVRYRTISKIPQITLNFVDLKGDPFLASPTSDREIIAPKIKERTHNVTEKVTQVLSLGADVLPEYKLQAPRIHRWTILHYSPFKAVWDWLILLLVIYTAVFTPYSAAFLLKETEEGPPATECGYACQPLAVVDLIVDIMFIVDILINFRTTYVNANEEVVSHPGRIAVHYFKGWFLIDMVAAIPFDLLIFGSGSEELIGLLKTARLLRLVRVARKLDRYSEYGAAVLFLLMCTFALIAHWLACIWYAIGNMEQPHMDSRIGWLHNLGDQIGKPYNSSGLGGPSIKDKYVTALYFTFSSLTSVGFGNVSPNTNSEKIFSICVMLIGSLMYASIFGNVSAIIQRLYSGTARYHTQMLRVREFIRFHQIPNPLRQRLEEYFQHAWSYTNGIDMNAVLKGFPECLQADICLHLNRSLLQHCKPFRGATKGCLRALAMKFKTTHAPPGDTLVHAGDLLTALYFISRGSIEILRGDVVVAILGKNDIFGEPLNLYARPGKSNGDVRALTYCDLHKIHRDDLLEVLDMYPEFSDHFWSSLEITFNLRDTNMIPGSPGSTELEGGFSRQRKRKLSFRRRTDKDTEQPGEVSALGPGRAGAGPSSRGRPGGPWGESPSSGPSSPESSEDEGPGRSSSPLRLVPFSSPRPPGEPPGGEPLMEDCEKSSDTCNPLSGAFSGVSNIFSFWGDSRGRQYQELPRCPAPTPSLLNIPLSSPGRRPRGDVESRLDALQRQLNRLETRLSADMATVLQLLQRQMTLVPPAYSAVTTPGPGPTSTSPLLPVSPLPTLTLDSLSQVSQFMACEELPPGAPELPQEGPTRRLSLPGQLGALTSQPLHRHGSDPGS

Oc1ccc2cc(SSc3ccc4cc(O)ccc4c3)ccc2c1
active: Potency [1] 50.1 µM | Potency [2] 50.1 µM | Potency [3] 50.1 µM | Potency [5] 50.1 µM | Potency [6] 39.8 µM | Potency [7] 39.8 µM | Potency [8] 44.7 µM | Potency [9] 42.2 µM
inactive: Potency [4]

Cc1ccc(S(=O)(=O)Oc2ccc(N=Nc3ccc(-c4ccc(N=Nc5c(O)ccc6cc(S(=O)(=O)O)cc(S(=O)(=O)O)c56)c(C)c4)cc3C)cc2)cc1
active: Potency [10] 25.1 µM | Potency [11] 31.6 µM
inactive: Potency [8]

O=C1OC(O)C(C(Cl)Cl)=C1Cl (stereo unspecified)
inactive: Potency [10] | Potency [12] | Potency [8] | Potency [9]
active: Potency [13] 63.1 µM | Potency [14] 12.6 µM | Potency [15] 25.1 µM | Potency [2] 25.1 µM | Potency [3] 25.1 µM | Potency [16] 25.1 µM | Potency [17] 20 µM | Potency [4] 31.6 µM | Potency [18] 25.1 µM | Potency [5] 25.1 µM | Potency [6] 15.8 µM | Potency [19] 25.1 µM | Potency [20] 25.1 µM

Cc1cc(Nc2ccc(O)cc2)ccc1N
active: Potency [14] 39.8 µM | Potency [15] 50.1 µM | Potency [2] 50.1 µM | Potency [3] 39.8 µM | Potency [16] 39.8 µM | Potency [17] 50.1 µM | Potency [4] 50.1 µM | Potency [5] 50.1 µM | Potency [6] 31.6 µM | Potency [19] 50.1 µM | Potency [20] 50.1 µM
inactive: Potency [12] | Potency [13] | Potency [7] | Potency [8]

c1ccc2c(c1)-c1cccc3c1c-2cc1ccccc13
inactive: Potency [10] | Potency [12] | Potency [13] | Potency [1] | Potency [14] | Potency [15] | Potency [2] | Potency [3] | Potency [16] | Potency [17] | Potency [4] | Potency [18] | Potency [5] | Potency [6] | Potency [19] | Potency [20] | Potency [7] | Potency [8] | Potency [9]

C=CC(=O)OCCOCCOC(=O)C=C
inactive: Potency [8] | Potency [9]
active: activity change, negative = cytotoxicity [11] -100% | Potency [12] 31.6 µM | Potency [13] 20 µM | Potency [1] 25.1 µM | Potency [14] 10 µM | Potency [15] 20 µM | Potency [2] 25.1 µM | Potency [3] 20 µM | Potency [16] 25.1 µM | Potency [17] 25.1 µM | Potency [4] 31.6 µM | Potency [18] 25.1 µM | Potency [5] 25.1 µM | Potency [6] 15.8 µM | Potency [19] 20 µM | Potency [20] 20 µM | Potency [7] 25.1 µM

CC(=O)Nc1ccc(C(=O)CCl)cc1
active: Potency [10] 50.1 µM | Potency [11] 12.6 µM | Potency [12] 20 µM | Potency [13] 25.1 µM | Potency [1] 39.8 µM | Potency [14] 3.98 µM | Potency [15] 6.31 µM | Potency [2] 6.31 µM | Potency [3] 5.01 µM | Potency [16] 5.01 µM | Potency [17] 7.94 µM | Potency [4] 10 µM | Potency [18] 7.94 µM | Potency [5] 10 µM | Potency [6] 3.98 µM | Potency [19] 7.94 µM | Potency [20] 7.94 µM | Potency [7] 39.8 µM
inactive: Potency [9]

C=C(C)c1ccccc1
inactive: Potency [10] | Potency [11] | Potency [12] | Potency [13] | Potency [1] | Potency [14] | Potency [15] | Potency [2] | Potency [3] | Potency [16] | Potency [17] | Potency [4] | Potency [18] | Potency [5] | Potency [6] | Potency [19] | Potency [20] | Potency [7] | Potency [8] | Potency [9]
